HP1b chromo inh – HTS for Inhibitors of HP1-beta Chromodomain Interactions with Methylated Histone Tails | hit rate 0.56% among 390,000 | AlphaScreen HP1-beta / biotin-H3K9me3 peptide binding | Potency, µM (series often up to 114 µM), for inactives: top-dose activity change, negative = inhibition, hits mostly inhibitors | Chromobox protein homolog 1 (Homo sapiens), P83916 | AID 540317, 2011; also: nearly all actives have a fitted effect of over 70% in size
Target sequence (P83916 whole entry, looked up): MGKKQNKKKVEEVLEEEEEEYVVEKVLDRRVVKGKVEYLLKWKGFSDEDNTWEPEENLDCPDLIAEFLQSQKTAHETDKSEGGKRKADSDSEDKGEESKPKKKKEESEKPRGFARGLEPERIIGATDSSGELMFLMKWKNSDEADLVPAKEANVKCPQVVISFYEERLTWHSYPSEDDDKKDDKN
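Compound inhibition of the preformed complex between 50 nM HP1-beta and 50 nM biotinylated H3K9me3 peptide was read by AlphaScreen. Buffer was PBS pH 7.4 with 0.01% Tween-20. Incubations ran 30 min at room temperature, with 10 ug/mL donor/acceptor beads.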
Sfp PPTase inh – qHTS Assay for Inhibitors of Bacillus subtilis Sfp phosphopantetheinyl transferase (PPTase). 4'-phosphopantetheinyl transferase ffp (Bacillus subtilis), Q9F4F7. Biochemical Sfp PPTase activity, qHTS. Potency, µM, inactives show largest response in the series, negative = inhibition, actives largely listed as inhibitors. hit rate 3.5% among 310,000. AID 1490, 2009;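 also: the enzyme is Sfp with the accession as filed and its product quenches rhodamine fluorescence; 0% = enzyme reaction without inhibitor and -100% = no enzyme wells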
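Reaction rates are the 30-min fluorescence difference (ex 525, em 598 nm) in wells containing 15 nM Sfp, 5 uM rhodamine-CoA and 12.5 uM BHQ-2-YbbR at pH 7.6 with 10 mM MgCl2.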
JMJD2A Tudor – qHTS Assay for Inhibitors of JMJD2A-Tudor Domain | Lysine-specific demethylase 4A (Homo sapiens), O75164 | AlphaScreen JMJD2A-Tudor / H3K4me3 peptide binding | Potency, µM (titrated, usually from 114 µM), without a hit: at the highest dose activity change, negative = inhibition, actives largely listed as inhibitors | hit rate 4.4% among 390,000 | AID 504339, 2011; also: % is scaled to controls: 0 for no effect and ±100 for the full control effect; nearly all actives have a fitted effect of over 50% in size
G9a block – qHTS Assay for Inhibitors of Histone Lysine Methyltransferase G9a. G9a H3K9 monomethylation, AlphaScreen, 2 h. Histone-lysine N-methyltransferase EHMT2 (Homo sapiens), Q96KQ7. Potency, µM (series often up to 102 µM), for the others: at the highest dose activity, negative = inhibition, most hits filed as inhibitors. hit rate 8.8% among 350,000. AID 504332, 2011; also: % is scaled to controls: 0 for no effect and ±100 for the full control effect; nearly all actives have a fitted effect of over 75% in size
Target sequence (Q96KQ7 913-1193 limits assumed): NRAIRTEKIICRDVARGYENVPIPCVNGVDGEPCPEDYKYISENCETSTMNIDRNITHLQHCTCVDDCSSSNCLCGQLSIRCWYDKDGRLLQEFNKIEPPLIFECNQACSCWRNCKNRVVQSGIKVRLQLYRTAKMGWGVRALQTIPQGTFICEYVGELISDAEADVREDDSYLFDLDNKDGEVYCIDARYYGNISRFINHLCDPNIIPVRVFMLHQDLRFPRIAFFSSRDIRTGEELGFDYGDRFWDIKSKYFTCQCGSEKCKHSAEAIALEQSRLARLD
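Step 1: enzyme (final 20 nM) with compound, 15 min RT. Step 2: substrate peptide 500 nM and SAM 20 uM, 2 h RT. Step 3: anti-H3K9me1 antibody and AlphaScreen beads, 10 min, then plate read.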
BAZ2B inh – qHTS Assay for Inhibitors of BAZ2B | Bromodomain adjacent to zinc finger domain protein 2B (Homo sapiens), Q9UIF8 | AlphaScreen BAZ2B-H3K14Ac peptide displacement | Potency, µM (highest dose often 114 µM), for inactives: at the highest dose activity change, negative = inhibition, actives largely listed as inhibitors | hit rate 4.4% among 360,000 | AID 504333, 2011; also: % is scaled to controls: 0 for no effect and ±100 for the full control effect; nearly all actives have a fitted effect of over 60% in size
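AlphaScreen luminescence quantifies BAZ2B engagement of H3K14Ac peptide; the protein and biotinylated peptide are both at 50 nM final, buffer PBS pH 7.4 with 0.01% Tween-20, all steps at room temperature.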
L3MBTL1 block – qHTS Assay for the Inhibitors of L3MBTL1 | Lethal(3)malignant brain tumor-like protein 1 (Homo sapiens), Q9Y468 | AlphaScreen L3MBTL1–H3K9me1 peptide binding | Potency, µM (series often up to 57.1 µM), for inactives: at the highest dose activity, negative = inhibition, most hits filed as inhibitors | hit rate 0.66% among 230,000; also: % is scaled to controls: 0 for no effect and ±100 for the full control effect; nearly all actives have a fitted effect of over 60% in size
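AlphaScreen proximity signal between nickel-chelate acceptor and streptavidin donor beads (final 10 ug/mL) reports binding of 50 nM L3MBTL1 to 75 nM biotin-H3 K9me1 peptide; complex incubated with compounds 30 min at room temperature; cefsulodin titration as control.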
* = called active by the depositor; ? = inconclusive; nt = no result shown; ! = a repeat was not active; [ ] = dose if it differs, or a comment. An excerpt weighted towards active compounds, which were near 12% of everything screened. Calls follow the shape of the dose curve; as a rule, active = well fitted curve in the direction sought with a large enough effect; inconclusive = small, poorly fitted or top-dose-only effect, or another doubt; inactive = no such curve, though single readings can be large; an effect the other way counts as inactive or inconclusive. Potency is read from the fitted curve at half-maximal effect.

SMILES	HP1b chromo inh	Sfp PPTase inh	JMJD2A Tudor	G9a block	BAZ2B inh	L3MBTL1 block
COc1cc(NC(=O)CC(C)S(=O)(=O)c2ccc3c(c2)CCN3C(C)=O)cc(OC)c1OC (stereo not given)	30%	nt	-8%	11µM*	-10%	nt
CCOC(=O)[C@@H]1[C@H]2COc3ccccc3[C@@H]2N2C(=O)N(c3cccc(C)c3)C(=O)[C@]12C	27%	10%	-10%	-14%	-24%	-2%
Nc1ccc2nc(CCCCc3nc4ccccc4[nH]3)[nH]c2c1	2%	-6%	?	35µM*	?	-6%
COc1ccc2[nH]cc(CCNC(=O)c3ccc4ccccc4n3)c2c1	-14%	9%	?	71µM*	?	-3%
Cc1ccc(NC(=S)N2CCC(NC(=O)c3cccc(F)c3)CC2)cc1	9%	14%	-23%	17%	-39%	nt
CCCCCC(=O)NC(=S)NNC(=O)CC	-8%	?	28µM*	?	33%	nt
COc1ccc(N2CCN(C(=O)Cc3csc(NC(=O)Nc4ccccc4OC)n3)CC2)cc1	-23%	nt	?	7.9µM*	?	-23%
CC(C)(C)S(=O)(=O)N1C[C@H]2C(=CC[C@@H]3C(=O)N(c4ccccc4)C(=O)[C@@H]32)[C@H]1CCO	36%	nt	-31%	nt	nt	nt
Cc1ccc(Oc2coc3cc(OCC(=O)NC4CCCCC4)ccc3c2=O)cc1	20%	nt	-14%	-5%[59 µM]	6%	nt
CCNC(=O)COc1ccc(/C=C2\COc3ccccc3C2=O)cc1OC	4%	-4%	-26%	40µM*	-9%	nt
Cc1nc2cnc(N3CCN(C)CC3)nc2n(-c2ccccc2)c1=O	nt	20%	nt	9%[0.501 µM]	nt	nt
Cc1nc2nc(NC(=O)CC(C)C)[nH]n2c(=O)c1Cc1ccccc1	21%	nt	-9%	-4%[59 µM]	1%	nt
CCn1c(-c2cc(-c3ccccc3OC)nc3ccccc23)n[nH]c1=S	22%	-14%	56µM*	2.8µM*	-39%	3%
CCCCC1=CC2=C(c3ccco3)C(=O)C(C)(OC(=O)c3ccc(OC)cc3)C(=O)C2=CN1Cc1ccc(OC)cc1 (stereo not given)	nt	71µM*!	nt	-40%[59 µM]	?	nt
COc1ccc(NC(=O)[C@@H]2CCCN2S(=O)(=O)c2ccccc2F)cc1S(=O)(=O)N1CCCCC1	12%[57 µM]	nt	-19%	nt	nt	-3%
COc1ccc(OCC(O)CN2CCN(c3ccccc3)CC2)cc1 (stereo not given)	22%	3%	?	29%[0.501 µM]	-12%	35%
COc1ccccc1-c1cc(C(=O)Nc2c(C)nn(Cc3ccc(Cl)cc3)c2C)no1	17%	nt	-13%	-10%[59 µM]	-9%	nt
CCn1c(C)nnc1SCC(=O)NC1CCCC1	12%	9%	-1%	-1%[59 µM]	8%	nt
Cc1cc(OCC(=O)Nc2cc(C(C)(C)C)on2)ccc1[N+](=O)[O-]	23%	4%	-8%	15%	-23%	nt
CCN(CC)CCn1c(SCC(=O)Nc2ccc(F)cc2)nc2c(sc3ccccc32)c1=O	nt	-3%	nt	35µM*	-15%	-6%
OC(COCc1cccs1)CN1CCN(c2cccc(Cl)c2)CC1 (stereo not given)	?	?	2.8µM*	10µM*	50µM*	-4%
Cc1ccc(NC(=S)Nc2cccc3ccccc23)cc1F	-9%	?	-20%	nt	-35%	nt
COc1ccc(NC(=S)Nc2ncccc2C)cc1OC	?	40µM*	?	22µM*	?	-17%
COc1ccc(NC(=O)CSc2nc(N)c(C(=O)Nc3ccc(N(C)C)cc3)s2)cc1	7%	-10%	-12%	?	-29%	nt
COc1ccccc1CCn1c(=O)c(-c2cccc(Cl)c2)nc2cncnc21	nt	-7%	nt	2%[0.501 µM]	nt	nt
SMILES	HP1b chromo inh	Sfp PPTase inh	JMJD2A Tudor	G9a block	BAZ2B inh	L3MBTL1 block
O=C(CN1C2=NCCCN2c2ccccc21)c1ccc([N+](=O)[O-])cc1	42%	-14%	-12%	40µM*	-12%	10%
COc1ccc(CCNCC2C(Oc3ccc(Cl)cc3)C(=O)N2c2ccccc2C)cc1OC (stereo not given)	6%	-27%	?	45µM*	?	nt
CC(=O)Nc1n[nH]c(=S)s1	?	nt	5µM*	nt	nt	nt
Cc1cc(-c2ccccc2)[nH]c(=O)c1C#N	51%	19%	-2%[57.1 µM]	-2%	-2%	6%
CCCCCCCn1c2c(c(=N)c3ccccc31)CCC2	14%	50µM*	?	nt	?	-25%
CCOC(=O)C1=C(N)n2c(s/c(=C/c3ccco3)c2=O)=C(C(=O)OC)C1c1ccco1 (stereo not given)	?	16µM*	56µM*	?	?	nt
Cc1ccc(C)c(S(=O)(=O)N2CCN(C(=O)CSC(=S)N3CCCC3)CC2)c1	30%	nt	-12%	50µM*	4%	10%
CCOc1ccc2nc(SCC(=O)N(C)C3CCS(=O)(=O)C3)[nH]c2c1 (stereo not given)	45%	-17%	-9%[57.1 µM]	40µM*	-1%	10%
COc1ccccc1-c1ocnc1C(=O)Nc1ccc(N2CCOCC2)cc1N1CCOCC1	-13%	-14%	?	50µM*	-15%	nt
O=C(Cn1c(=O)c2cccn2c2ccc(F)cc21)Nc1cccc(F)c1	22%	nt	-20%	-30%[59 µM]	-11%	nt
CCCNC(=O)c1csc2c1CCCCC2	20%	6%	-8%	15%[59 µM]	7%	nt
COc1ccc(C(=O)N2CCCC(CNC(=O)c3ccccc3Cl)C2)o1 (stereo not given)	33%	0%	-7%	23%	-1%	nt
CCC(C)NC(=O)CC(c1ccccc1)c1cc(C)ccc1O (stereo not given)	47%	-1%	-7%	-17%	-13%	5%
